The panel holds about 79,000 compounds, 15% with a hit somewhere; the sample as a whole holds those more often. Values without a mark were called inactive. Calls of active or inactive are those of the source. Rule as the data show it: active = growth inhibition above about 70%; inactive = the rest.
Legend:
[1] = NCI Yeast Anticancer Drug Screen. Data for the rad52 strain (AID 147);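 also: 0% = growth of vehicle-treated control cultures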; conditions: S. cerevisiae rad52 mutant growth inhibition, hits give high values
Summary of the method: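 Screen used a yeast mutant impaired in DNA repair. After compound exposure, growth was measured. Values reflect inhibition compared with vehicle-treated cells.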

[2] = NCI Yeast Anticancer Drug Screen. Data for the wt1 strain (AID 149);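 also: 0% = growth of vehicle-treated wt1 cultures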; conditions: S. cerevisiae wt1 strain (SPY 50644) growth inhibition, hits give high values
Summary of the method: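 Each compound is tested on wt1 yeast and the loss of growth versus vehicle gives the inhibition value.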

[3] = NCI Yeast Anticancer Drug Screen. Data for the rad50EPP+ strain (AID 151);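 also: 0% = growth of vehicle-treated control cultures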; conditions: S. cerevisiae rad50 mutant strain, hits give high values
Summary of the method: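 Exposing the rad50EPP+ strain to each compound, growth was compared with vehicle-only cultures to give inhibition.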

[4] = NCI Yeast Anticancer Drug Screen. Data for the mgt1 strain (AID 153); conditions: S. cerevisiae mgt1 mutant growth inhibition, hits give high values
Summary of the method: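 Genetically defined yeast (mgt1) treated with compound; inhibition of growth expressed against vehicle-treated controls.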

[5] = NCI Yeast Anticancer Drug Screen. Data for the rad50 strain (AID 155);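 also: 0% = growth of vehicle-only cultures of the same strain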; conditions: S. cerevisiae rad50 strain growth inhibition, hits give high values
Summary of the method: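 Vehicle-treated cultures provide the reference for the growth inhibition reported for compound-exposed, repair-deficient yeast.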

[6] = NCI Yeast Anticancer Drug Screen. Data for the mec2-1 strain (AID 157); conditions: S. cerevisiae mec2-1 strain, hits give high values
Summary of the method: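 Readout is yeast growth inhibition, normalised to vehicle-treated controls, in the mec2-1 strain exposed to compound.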

[7] = NCI Yeast Anticancer Drug Screen. Data for the rad14 strain (AID 159);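 also: 0% = growth of vehicle-treated control cultures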; conditions: S. cerevisiae rad14 strain growth inhibition, hits give high values
Summary of the method: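 Inhibition of growth is reported for a repair-deficient yeast mutant following compound treatment, calculated relative to cultures that received vehicle.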

[8] = NCI Yeast Anticancer Drug Screen. Data for the sgs1 mgt1 strain (AID 161);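 also: 0% = growth of cultures given vehicle only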; conditions: S. cerevisiae sgs1 mgt1 strain, hits give high values
Summary of the method: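 Compounds are added to genetically altered yeast, and growth is compared with cultures given vehicle alone to give percent inhibition.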

[9] = NCI Yeast Anticancer Drug Screen. Data for the CLN2oe strain (AID 163);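 also: 0% = growth of vehicle-only control cultures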; conditions: S. cerevisiae CLN2oe strain, hits give high values
Summary of the method: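 Values reflect how much compound exposure reduced yeast growth, referenced to vehicle-exposed cells. Assay organism is a strain with a defined genetic change affecting cell-cycle control.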

[10] = NCI Yeast Anticancer Drug Screen. Data for the cln2 rad14 strain (AID 165);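 also: 0% = growth equal to vehicle treated cultures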; conditions: S. cerevisiae cln2 rad14 strain, hits give high values
Summary of the method: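 Relative to vehicle controls, growth inhibition of compound-treated cln2 rad14 yeast was recorded.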

[11] = NCI Yeast Anticancer Drug Screen. Data for the bub3 strain (AID 167); conditions: S. cerevisiae bub3 mutant strain, hits give high values
Summary of the method: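 Mutant yeast screening strain plus compound; vehicle-treated cultures serve as the 0% inhibition reference.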

[12] = NCI Yeast Anticancer Drug Screen. Data for the wt2 strain (AID 169); conditions: S. cerevisiae wt2 strain growth inhibition, hits give high values
Summary of the method: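 Values express reduction in yeast growth under compound treatment, referenced to vehicle-treated cells.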

[13] = NCI Yeast Anticancer Drug Screen. Data for the mlh1 strain (AID 171);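 also: 0% = growth of vehicle-treated control cultures of the same strain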; conditions: S. cerevisiae mlh1 strain growth inhibition, hits give high values
Summary of the method: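 Steps: expose the defined-mutant yeast strain to compound; expose a parallel culture to vehicle; measure growth; express compound effect as inhibition relative to the vehicle culture.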

[14] = NCI Yeast Anticancer Drug Screen. Data for the sgs1 strain (AID 173);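 also: 0% = growth of vehicle-only control cultures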; conditions: S. cerevisiae sgs1 mutant, hits give high values
Summary of the method: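 Treat defined-mutant yeast with compound; measure growth; calculate inhibition relative to vehicle-treated cells.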

[15] = NCI Yeast Anticancer Drug Screen. Data for the mlh1 rad18 strain (AID 175); conditions: S. cerevisiae mlh1 rad18 strain growth inhibition, hits give high values
Summary of the method: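 Test agents were incubated with a yeast strain of defined genotype (DNA damage repair defect). Inhibition of growth was derived by comparison with vehicle-exposed cultures.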

[16] = NCI Yeast Anticancer Drug Screen. Data for the rad18 strain (AID 177); conditions: S. cerevisiae rad18 mutant growth inhibition, hits give high values
Summary of the method: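 A genetically defined yeast mutant impaired in DNA damage repair was treated with test compounds, then its growth was measured against cultures receiving vehicle alone.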

[17] = at 5.0 µM (retest, dose inferred, filed as 0.5)
[18] = at 50.0 µM (retest, dose inferred, filed as 5.0)

SMILES: O=[N+]([O-])c1ccc2c(c1)/C(=N/N=C1c3ccccc3Cc3ccccc31)c1cc([N+](=O)[O-])cc([N+](=O)[O-])c1-2
- growth inhibition ([1]; at 1.2 µM): 9%
- growth inhibition ([1]; at 3.7 µM): 32%
- growth inhibition ([1]; at 11.0 µM): 91% (active)
- growth inhibition ([1]; at 33.0 µM): 98% (active)
- growth inhibition ([1]; at 100.0 µM): 96% (active)
- growth inhibition ([2]; at 1.2 µM): -19%
- growth inhibition ([2]; at 3.7 µM): 21%
- growth inhibition ([2]; at 11.0 µM): 99% (active)
- growth inhibition ([2]; at 33.0 µM): 99% (active)
- growth inhibition ([2]; at 100.0 µM): 97% (active)
- growth inhibition ([3]; at 1.2 µM): -7%
- growth inhibition ([3]; at 3.7 µM): 86% (active)
- growth inhibition ([3]; at 11.0 µM): 99% (active)
- growth inhibition ([3]; at 33.0 µM): 97% (active)
- growth inhibition ([3]; at 100.0 µM): 94% (active)
- growth inhibition ([4]; at 1.2 µM): 16%
- growth inhibition ([4]; at 3.7 µM): 74% (active)
- growth inhibition ([4]; at 11.0 µM): 99% (active)
- growth inhibition ([4]; at 33.0 µM): 98% (active)
- growth inhibition ([4]; at 100.0 µM): 93% (active)
- growth inhibition ([5]; at 1.2 µM): -10%
- growth inhibition ([5]; at 3.7 µM): 60%
- growth inhibition [5, 17]: 9%
- growth inhibition ([5]; at 11.0 µM): 96% (active)
- growth inhibition ([5]; at 33.0 µM): 98% (active)
- growth inhibition [5, 18]: 96% (active)
- growth inhibition ([5]; at 50.0 µM): 82.7% (active)
- growth inhibition ([5]; at 100.0 µM): 94% (active)
- growth inhibition ([6]; at 1.2 µM): 16%
- growth inhibition ([6]; at 3.7 µM): 78% (active)
- growth inhibition [6, 17]: 24%
- growth inhibition ([6]; at 11.0 µM): 99% (active)
- growth inhibition ([6]; at 33.0 µM): 98% (active)
- growth inhibition [6, 18]: 96% (active)
- growth inhibition ([6]; at 50.0 µM): 81.5% (active)
- growth inhibition ([6]; at 100.0 µM): 95% (active)
- growth inhibition ([7]; at 1.2 µM): 16%
- growth inhibition ([7]; at 3.7 µM): 53%
- growth inhibition ([7]; at 11.0 µM): 98% (active)
- growth inhibition ([7]; at 33.0 µM): 99% (active)
- growth inhibition ([7]; at 100.0 µM): 95% (active)
- growth inhibition [8, 17]: 75% (active)
- growth inhibition [8, 18]: 98% (active)
- growth inhibition ([8]; at 50.0 µM): 89.2% (active)
- growth inhibition ([9]; at 1.2 µM): 28%
- growth inhibition ([9]; at 3.7 µM): 50%
- growth inhibition ([9]; at 11.0 µM): 99% (active)
- growth inhibition ([9]; at 33.0 µM): 99% (active)
- growth inhibition ([9]; at 100.0 µM): 95% (active)
- growth inhibition [10, 17]: 25%
- growth inhibition [10, 18]: 97% (active)
- growth inhibition ([10]; at 50.0 µM): 85.8% (active)
- growth inhibition ([11]; at 1.2 µM): 4%
- growth inhibition ([11]; at 3.7 µM): 57%
- growth inhibition [11, 17]: 63%
- growth inhibition ([11]; at 11.0 µM): 99% (active)
- growth inhibition ([11]; at 33.0 µM): 98% (active)
- growth inhibition [11, 18]: 98% (active)
- growth inhibition ([11]; at 50.0 µM): 85.9% (active)
- growth inhibition ([11]; at 100.0 µM): 91% (active)
- growth inhibition ([12]; at 1.2 µM): 15%
- growth inhibition ([12]; at 3.7 µM): 41%
- growth inhibition ([12]; at 11.0 µM): 98% (active)
- growth inhibition ([12]; at 33.0 µM): 98% (active)
- growth inhibition ([12]; at 100.0 µM): 94% (active)
- growth inhibition ([13]; at 1.2 µM): 15%
- growth inhibition ([13]; at 3.7 µM): 50%
- growth inhibition ([13]; at 11.0 µM): 99% (active)
- growth inhibition ([13]; at 33.0 µM): 98% (active)
- growth inhibition ([13]; at 100.0 µM): 93% (active)
- growth inhibition ([14]; at 1.2 µM): 18%
- growth inhibition ([14]; at 3.7 µM): 64%
- growth inhibition ([14]; at 11.0 µM): 99% (active)
- growth inhibition ([14]; at 33.0 µM): 99% (active)
- growth inhibition ([14]; at 100.0 µM): 95% (active)
- growth inhibition [15, 17]: 27%
- growth inhibition [15, 18]: 96% (active)
- growth inhibition ([15]; at 50.0 µM): 82.5% (active)
- growth inhibition ([16]; at 1.2 µM): 50%
- growth inhibition ([16]; at 3.7 µM): 81% (active)
- growth inhibition ([16]; at 11.0 µM): 97% (active)
- growth inhibition ([16]; at 33.0 µM): 97% (active)
- growth inhibition ([16]; at 100.0 µM): 94% (active)

Reference: PubChem BioAssay (NCI)
